Assay outcomes as filed in PubChem.
Compounds with a hit are over-represented: about 2.4% of the library has one in this group of screens.
Cruzain noTriton – qHTS Assay for Promiscuous and Specific Inhibitors of Cruzain (without detergent); Cruzipain (Trypanosoma cruzi), P25779; purified cruzain, Z-FR-AMC fluorescence, no detergent; Potency, µM, hits mostly inhibitors; hit rate 2.3% among 200,000; AID 1476, 2009; further: nearly all actives have a fitted effect of over 40% in size
Target sequence (P25779 123-467 limits assumed): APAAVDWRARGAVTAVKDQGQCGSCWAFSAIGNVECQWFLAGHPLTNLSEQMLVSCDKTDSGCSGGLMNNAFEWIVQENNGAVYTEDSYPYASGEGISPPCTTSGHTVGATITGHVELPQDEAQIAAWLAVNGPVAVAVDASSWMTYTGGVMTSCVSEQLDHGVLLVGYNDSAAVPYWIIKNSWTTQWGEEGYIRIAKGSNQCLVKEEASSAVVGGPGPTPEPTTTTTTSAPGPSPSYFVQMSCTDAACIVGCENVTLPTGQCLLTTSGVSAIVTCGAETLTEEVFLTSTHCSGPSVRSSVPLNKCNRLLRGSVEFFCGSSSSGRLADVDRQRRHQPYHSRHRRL
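Purified cruzain at 1.5 nM, pre-incubated 15 min with compound at room temperature in 100 mM sodium acetate pH 5.5, 5 mM DTT, 0.00005% Triton X-100. Reaction started with 2 uM Z-FR-AMC; AMC fluorescence increase over 60 s gives rate.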
Cruzain inh Det – qHTS Assay for Promiscuous and Specific Inhibitors of Cruzain (with detergent) | Cruzipain (Trypanosoma cruzi), P25779 | Potency, µM, actives largely listed as inhibitors | purified cruzain, Z-FR-AMC fluorescence, 0.01% Triton | AID 1478, 2009 | hit rate 0.43% among 200,000; further: nearly all actives have a fitted effect of over 40% in size
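Sodium acetate buffer (100 mM, pH 5.5) containing 5 mM DTT and 0.01% Triton X-100 hosted 1.5 nM cruzain and test compound for 15 min at room temperature. Cleavage of 2 uM Z-FR-AMC was then tracked by fluorescence.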
Numbers stand for hits; n = inactive; u = inconclusive. The call rests on the fitted dose curve; in most records, active means well fitted curve in the direction sought with a large enough effect; inconclusive means small, poorly fitted or top-dose-only effect, or another doubt; inactive means no such curve, though single readings can be large; an effect the other way counts as inactive or inconclusive.

SMILES	Cruzain noTriton	Cruzain inh Det
O=C(Nc1ccc(Cn2cccn2)cc1)c1ccc(COc2cccc(Br)c2)cc1	n	n
CN(C)c1ccc(/C=C2\SC(=S)N(Nc3ncc(C(F)(F)F)cc3Cl)C2=O)cc1	12.6µM	n
Nc1nc(NCc2ccccc2)nc(Nc2ccc(F)cc2)c1[N+](=O)[O-]	7.94µM	n
CCOC(=O)c1cc(-c2ccc(C)cc2)n(CC(=O)Nc2ccccc2F)c1C	n	n
Cc1cccc(C)c1Nc1sc(C(=O)c2ccccc2)c(N)c1C(=O)Nc1ccc(F)cc1	u	n
Cc1nn(-c2ccc(S(=O)(=O)O)cc2)c(O)c1N=Nc1ccc(-c2ccc(N=Nc3ccc4c(S(=O)(=O)O)cc(S(=O)(=O)O)c(N)c4c3O)c(O)c2)cc1O.[Cu].[Cu]	n	n
COc1ccc(-c2nc3sc(CCNC(=O)c4cccc(C(F)(F)F)c4)c(C)n3n2)cc1	u	n
N#Cc1ccc(C(=O)Nc2cc(S(=O)(=O)N3CCCC3)ccc2OCC(F)(F)F)cc1	n	n
COc1ccc(/C=N/N=C2/NC(=O)C(c3ccccc3)(c3ccccc3)S2)cc1	3.2µM	n
CN(C)c1nc(N(C)C)nc(N(C)C)n1	n	n
Cc1ccc(C)c(CN2C(=O)c3ccccc3S(=O)(=O)c3ccc(C(=O)OCC4CCCO4)cc32)c1 (configuration not stated)	n	n
COc1ccc(OC)c(NC(=O)C2=C(C)C(=O)OC23CCN(C(C)C)CC3)c1	n	n
CCOC(=O)c1ccc2c(c1)N(Cc1ccccc1)C(=O)c1ccccc1S2	n	n
Cc1ccc(-c2nc(N)n(S(C)(=O)=O)n2)cc1	n	n
CN(Cc1ccco1)c1cc(-c2ccc3c(c2)OCO3)ncn1	n	n
CC(C)CCNC(=O)c1cc(-c2ccc(Br)s2)nc2ccccc12	3.16µM	n
CCC(C(=O)Nc1ccccc1C(=O)OC)n1c(C)c2cnn(-c3ccccc3)c(=O)c2c1C (configuration not stated)	n	n
COc1ccc(S(=O)(=O)c2c(Nc3cccc(C)c3C)sc(C(=O)c3ccccc3)c2N)cc1	6.3µM	n
O=C(NCCS(=O)(=O)N1CCN(c2ccccc2F)CC1)c1ccccc1C(F)(F)F	n	n
N#Cc1c(Sc2ncc(C(F)(F)F)cc2Cl)nsc1C/C=N\OCc1ccccc1Br	7.9µM	n
COc1ccc(NC(=O)CSc2nc(-c3ccc(OC)c(OC)c3)[nH]c2-c2ccc(C)cc2)cc1	n	n
COc1ccc(NC(=O)c2oc3ccccc3c2NC(=O)Cc2coc3ccc(C)cc23)cc1	25.1µM	n
Cc1ccc([N+](=O)[O-])cc1NC(=O)c1ccc(C(C)(C)C)cc1	n	n
COc1ccc(C2CC(=O)c3c([nH]c(C(=O)OCc4ccccc4)c3C)C2)cc1OC (configuration not stated)	n	n
O=C(CCN1C(=O)/C(=C/C=C/c2ccccc2)SC1=S)Nc1cccnc1	u	n
SMILES	Cruzain noTriton	Cruzain inh Det
Cc1ccc(Cl)c2sc(NC(=O)CS(=O)(=O)c3ccc(Cl)cc3)nc12	n	n
NC(=O)CSc1nc2cc3c(cc2c(=O)n1CCCCCC(=O)NCc1ccc2c(c1)OCO2)OCO3	n	n
CCn1c(C)cc(/C=C2\SC(=O)N(CC(=O)Nc3ccc(C)c(C)c3)C2=O)c1C	15.8µM	n
CCOc1ccc2nc(NC3=NC(C)(C)C=C(C)N3)nc(C)c2c1	16µM	28µM
COc1ccc(C)cc1NC(=O)Cn1c(=O)ccc2cc(S(=O)(=O)N3CCC(C)CC3)ccc21	u	n
N#Cc1nc(-c2ccco2)oc1N1CCOCC1	n	n
O=C(Nc1ccc2c(c1)OCO2)C1CCN(S(=O)(=O)Cc2ccccc2)CC1	n	n
CC1=CC(C)(C)Nc2ccc(OC(=O)CN3C(=O)c4ccccc4C3=O)cc21	n	n
CCn1c(NC(=S)Nc2ccccc2)nc2ccccc21	25µM	n
CCc1cc2c(=O)nc3n(c2s1)Cc1ccccc1/C3=C(/O)c1ccccc1Cl	25µM	n
Cc1cc(C)c2nc(NC(=O)c3cccc(S(=O)(=O)N4CCc5ccccc54)c3)sc2c1	4µM	n
N#Cc1ccc(OC(=O)c2cc(-c3ccc4c(c3)OCCO4)on2)cc1	n	n
COc1ccccc1N1CCN(c2nc3ccc(C)cc3nc2-n2nc(C)cc2C)CC1	u	n
CN1CSC2=C(C#N)C(c3cccc(OCc4ccccc4)c3)CC(=O)N2C1 (configuration not stated)	n	n
CCn1nc(-c2ccccc2)c(-c2ccccc2)c(C(=O)Nc2nc(C)c(C(=O)N(C)C)s2)c1=O	u	n
CCOC(=O)C1=C(CSc2nc(-c3ccccc3)ccc2C#N)OC(N)=C(C#N)C1c1ccc(OC)cc1 (configuration not stated)	16µM	n
O=C(COc1ccccc1F)NC1CC(=O)N(c2ccc3c(c2)OCCO3)C1 (configuration not stated)	n	n
CCOc1ccc(CNC(=O)C2CCN(C(=O)c3sccc3-n3cccc3)CC2)cc1	n	n
CCc1ccc(N2CSC3=C(C#N)C(c4cccs4)CC(=O)N3C2)cc1 (configuration not stated)	u	n
CCN(CCO)c1ncnc2c1sc1nc(C(C)C)c3c(c12)CC(C)(C)OC3	u	n
O=C(Nc1cc(Cl)cc(Cl)c1)c1ccc(F)c(S(=O)(=O)N2CCCC2)c1	25µM	n
CCOc1ccc(NC(=O)C2CC(=O)NC(=Nc3ccc(Cl)c(Cl)c3)S2)cc1 (configuration not stated)	10µM	u
COc1cccc(Nc2nc(C)cc(C)c2C#N)c1	n	n
Cc1ccnc2nc(NC(=O)c3ccccc3Cl)nn12	n	n
Cc1cccc(-n2c(=O)c3c(c4cc(C)ccc4n3C)n(C)c2=O)c1	n	n
SMILES	Cruzain noTriton	Cruzain inh Det
CCN(CC)c1ccc(/C=N/NC(=O)c2cccc(S(=O)(=O)Nc3ccccc3OC)c2)c(O)c1	20µM	n
Cc1cccc(NC(=O)CSc2nc3c([nH]c4ccccc43)c(=O)n2-c2ccc(F)cc2)c1C	n	n
Cc1cccc(C)c1Nc1oc(-c2ccccc2)nc1-c1cccc2ccccc12	n	n
COc1ccc(-c2noc(CSc3nc(N)cc(=O)[nH]3)n2)cc1OC	n	n
CCCN1CCN(c2ncnc3sc(C(=O)Nc4ccc(N(CC)CC)cc4C)c(C)c23)CC1	n	n
CCCn1c(NC(=S)Nc2ccccc2)nc2ccccc21	n	n
Cc1c(N=C2NC(=O)/C(=C/c3cccc([N+](=O)[O-])c3)S2)c(=O)n(-c2ccccc2)n1C	n	n
COc1cccc(O)c1O	n	n
COc1cccc(CNC(=O)CN2C(=O)N(c3cccc(Cl)c3)S(=O)(=O)c3ccccc32)c1OC	n	n
c1ccc(C2=Nn3c(nnc3-c3cc(-c4ccccc4)n[nH]3)SC2)cc1	n	n
O=C(Nc1cccnc1Cl)c1cc(-c2ccco2)on1	n	n
Cc1ccc(C2C(C=Nc3c(C)n(C)n(-c4ccccc4)c3=O)=C(c3ccccc3)Oc3ccccc32)cc1 (configuration not stated)	7.9µM	n
Cc1cc(C(=O)COc2ccc(-c3nnco3)cc2)c(C)n1Cc1ccccc1	16µM	n
O=C(Nc1ccc(OC(F)(F)F)cc1)NC1COc2ccccc2C1 (configuration not stated)	n	n
O=C(O)CSC1=NCCN1	n	n
Cc1c(C(=O)OCc2ccccc2)[nH]c2c1C(=O)CC(c1ccc(Cl)cc1)C2 (configuration not stated)	7.9µM	n
Cc1cccc(NC(=O)c2cc(-c3ccc(C)s3)nc3ccccc23)n1	20µM	n
Nc1c(C(=O)NCc2ccccc2)nnn1Cc1cccc(Br)c1	u	n
